# Bioassay records from PubChem.
# Pf growth 48h: inhibits P. falciparum growth in the first generation, 48 h; P. falciparum luciferase growth in erythrocytes, 48 h; Potency, µM (doses to about 28.7 µM), for the others: top-dose activity change, negative = inhibition, hits mostly inhibitors; 5.9% of 310,000 active; AID 504832; note: potency is the fitted concentration of half-maximal effect; % is set by controls: 0 for no effect and ±100 for the full control effect
#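 Luciferase-expressing P. falciparum in infected erythrocytes (2% hematocrit, 0.1% parasitemia final) in RPMI 1640/0.5% Albumax were exposed to compound for 48 hours at 37 C, 5% CO2; growth read as luminescence.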
# Shiga inhibitor: inhibitors of Shiga toxin in Vero cells; AID 2315; Vero cells, Shiga toxin protein synthesis inhibition reporter; inhibition, % at 38.7 µM; 9.2% of 290,000 active; in the data active = inhibition mostly above about 28%, no sharp cut-off; inactive = mostly below about 43%; note: 0% is about no effect
# CHX counter: counter-screen hit for Shiga toxin inhibitors, cycloheximide. cell reporter, cycloheximide protein synthesis inhibition counterscreen. max response, %. 12% of 300,000 active. AID 2314; in the data active = max response mostly above about 13%, no sharp cut-off; inactive = mostly below about 14%; note: read at 38.3 µM for the half of the compounds with a filed dose; 0% is about no effect
# Pf growth 96h: inhibits malaria parasite growth, 96 h; P. falciparum luciferase reporter growth, 96 h; Potency, µM (top dose mostly 28.7 µM), for inactives: at the top dose activity change, negative = inhibition, most hits filed as inhibitors; 6.9% of 320,000 active; AID 504834; note: potency is the fitted concentration of half-maximal effect; % is set by controls: 0 for no effect and ±100 for the full control effect
#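 Plates of compound plus infected erythrocytes (2% hematocrit, 0.05% parasitemia final) incubate 96 hours, 37 C, 5% CO2. Detection reagent added; reduced luminescence from the parasites' luciferase reporter flags inhibition.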
# HCMV inh: inhibitors of human cytomegalovirus | HFF cells, HCMV-luciferase reporter, 72 h; hits give low values | activity change, negative = inhibition, % at 57.5 µM | 4.5% of 410,000 active; in the data active = activity change below about -60%; inconclusive = no clear call, values can overlap the other calls; inactive = above about -39%; note: % is set by controls: 0 for no effect and ±100 for the full control effect
#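 Compounds were evaluated in HFFs infected with an HCMV luciferase reporter virus (MOI 1 PFU/cell). Luciferase in lysates collected 72 h post infection served as the replication measure.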
# HCV inhibitor: HCV inhibition. 3.4% of 340,000 active. Potency, µM (series often up to 41.8 µM), for the others: top-dose activity change, negative = inhibition, usual class: inhibitors. AID 651820. Huh7.5.1 HCVcc-Cre infection, luciferase reporter, 44 h; note: potency is the fitted concentration of half-maximal effect; % is set by controls: 0 for no effect and ±100 for the full control effect
#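 Whole-lifecycle infectious HCVcc-Cre system; cells 1,000/well, compound then virus (~0.5 moi) added 4 h after plating, 44 h culture. Luciferase read 15 sec following 15 min substrate incubation, room temp.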
# The depositor's hits bear a star; i = inactive; ? = inconclusive; / = no result shown; + = active, no number; ! = a repeat was not active; [ ] = remark or other dose. Hits are enriched below; roughly 21% of the tested compounds scored in any of these assays. Unless noted, calls come from the whole dose curve; as a rule, active = well fitted inhibition curve with a large enough effect; inconclusive = small, poorly fitted or top-dose-only effect, or another doubt; inactive = no such curve, though single readings can be large or run the other way.
SMILES,Pf growth 48h,Shiga inhibitor,CHX counter,Pf growth 96h,HCMV inh,HCV inhibitor
Cc1nc(Cl)cc(CS(=O)(=O)c2ccc(Cl)cc2)n1,0%,-8,-2,18%,-30,8%
CN1CCN(c2nc(-c3cccs3)cc(C(F)(F)F)n2)CC1,?,-13,-4,21%,-33,2.8µM*
CCCN1CCN(CCCNC(=S)Nc2ccc3nc(N4CCN(CC)CC4)cc(C)c3c2)CC1,?,-6,-2,-1%,?,?
Cc1ccc(NC(=O)Cn2cnc3c(oc4ccccc43)c2=O)cc1,/,/,/,/,3,/
O=C(c1ccc(S(=O)(=O)c2ccccc2)cc1)N1CCc2ccccc2C1,-8%,-4,-4,56%,0,-18%
O=C(Nc1ccc(N2CCCC2)cc1)c1ccc2ccccc2c1,302%,+,49*,?,-12,5%
O=C(c1cc(S(=O)(=O)N2CCOCC2)ccc1Cl)N1CCCCC1CO (stereo not given),/,/,/,/,-20,5%
COc1cc(C2C(C#N)=C(N)N(Nc3ccccc3)C3=C2C(=O)CC(C)(C)C3)ccc1OCc1ccccc1 (stereo not given),4.1µM*,-1,2,2.9µM*,-14,?
c1ccc(-c2ccc(-n3ccnc3)cc2)cc1,?,36,8.0*,?,-21,2%
NC(=O)CC(NC(=O)Cc1cccc2ccccc12)c1ccc(NCCc2ccc(F)cc2)c([N+](=O)[O-])c1 (stereo not given),?,3,-4,2%,-67*,6%
Nc1ccc2c(c1)Cc1cc([N+](=O)[O-])ccc1-2,38%,67*,42*,?,30,-15%
O=C(CCCn1c(=O)c2sccc2n(Cc2ccc(F)cc2Cl)c1=O)NCc1ccc2c(c1)OCO2,/,/,/,/,-30,/
CCc1[nH]c(C(=O)O)c(C)c1C(=O)OC,?,14,-2,?,0,12%
COc1ccc(/C=C/C(=O)c2ccc(O)cc2)cc1,201%,64*,37*,117%,37,10%
O=c1cc(N2CCN(c3cccc(Cl)c3)CC2)[nH]c(=O)n1C1CCCCC1,-24%,-17,1,?,-93*,-32%
CCOc1ccc(CCn2c3c(c(=O)[nH]c2=O)C(NC(=O)c2cccc(F)c2)(C(F)(F)F)C(=O)N3)cc1OCC (stereo not given),/,/,/,/,2,/
O=C(NCCCN1CCCC1=O)c1ccc2c(c1)NC(=O)C(N1CCOCC1)S2 (stereo not given),-4%,-9,-3,0.93µM*,3,35%
CCOC(=O)c1cc2c(=O)n3ccccc3nc2n(CC2CCCO2)c1=NC(=O)c1cccc(C(F)(F)F)c1 (stereo not given),/,/,/,/,1,/
COc1cc(Cl)c(C)cc1NC(=O)Cc1ccc(OC)c(OC)c1,?,3,2,?,-34,?
CCCc1ccc2oc(C(=O)N3CCC[C@H]3CO)c(C)c2c1,91%,29*,41*,?,64,-30%
ClC(Cl)(Cl)c1nc2ccccc2n2nncc12,0.33µM*,-6,-3,?,-88*,13µM*
S=C(N/N=C/c1cccs1)NC1CC2CCC1C2 (stereo not given),?,47*,24*,10µM*,31,-20%
Oc1ccc(Br)cc1C1C=C(c2ccc3c(c2)OCO3)NC(c2cccc(F)c2)N1 (stereo not given),/,50,34*,/,/,/
O=C(CCSCCC(=O)NN=Cc1ccccc1O)NN=Cc1ccccc1O,/,/,/,/,-21,-15%
CC(C)c1ccc2c(c1)C1(NN=C(c3ccccc3)S1)C(=O)N2 (stereo not given),3.3µM*,68*,33*,?,16,?
SMILES,Pf growth 48h,Shiga inhibitor,CHX counter,Pf growth 96h,HCMV inh,HCV inhibitor
Cc1ccc(-n2ccc(-c3nn(-c4ccccc4)ccc3=O)n2)cc1,?,-7,-6,7.4µM*,?,-22%
COC(=O)Nc1nc2ccc(C(=O)c3cccs3)cc2[nH]1,56%,/,/,26%,-75*,-8%
CN1/C(=C/C=C/c2n(C)c3cc([N+](=O)[O-])c([N+](=O)[O-])cc3[n+]2C)C(C)(C)c2ccccc21,/,/,/,/,-67*,/
C/C(=N\NC(=O)c1ccc(C)cc1C)c1ccc(-n2ccnc2)cc1,-7%,35,27*,?,37,5%
CCn1cc(C(=O)NCCc2ccc(Cl)cc2)c(=O)c2cc(S(=O)(=O)N(C)C3CCCCC3)ccc21,/,/,/,/,18,/
Cc1ccc(S(=O)(=O)C(CNS(=O)(=O)c2ccc(F)c(C)c2)c2cccs2)cc1 (stereo not given),/,/,/,/,-7,/
N#CC(C(=O)O)=C1CCCC1,10%,-1,2,?,-1,12%
COc1ccc(C2/C=C\CN(C(=O)Nc3ccccc3-c3ccccc3)CC(=O)N2Cc2ccc(F)cc2)cc1 (stereo not given),13µM*,152*!,62*!,13µM*,/,?
COC(=O)c1cc(CSc2nc3ccccc3[nH]2)oc1C,/,36*,32*,92%,14,?
Cc1cccc(C(=O)N2CCn3c(nnc3C(=O)NC(C)C)C2)c1C,/,/,/,/,-13,/
Cc1cc(OCC(=O)N2CCCC2)ccc1Cl,123%,52*,23*,-2%,57,-3%
COc1ccc(OCCOC(=O)Nc2ccccc2)cc1,24%,-7,-3,8%,7,-17%
COc1ccccc1OCCn1c(CO)nc2ccccc21,9%,-4,7,23%,-3,-19%
COc1cc(-c2noc(CCC(=O)Nc3cc(C)ccc3C)n2)cc(OC)c1OC,/,/,/,/,-17,/
Cn1cc(/C=N/NC(=O)c2ccccc2O)c2ccccc21,?,53,25*,82%,14,-8%
Cc1ccc(-c2nn3c(=O)c(C)nnc3s2)cc1,-18%,23,27*,27%,-12,16%
O=C(c1ccccc1)n1nnc2ccccc21,21%,24,1,26%,15,4%
CCOP(=O)(OCC)c1nc(-c2ccc(Cl)cc2Cl)oc1N1CCOCC1,?,20,-3,?,-12,-18%
Cc1cccc(NC(=O)Cn2cc(C(=O)c3ccccc3)c3ccccc32)c1C,/,/,/,/,-67*,/
C[C@@H]1CN([C@H](C)CO)C(=O)c2cc(NC(=O)Nc3ccc(F)cc3)ccc2O[C@@H](C)CCCCO[C@@H]1CN(C)C(=O)CCCN(C)C,/,/,/,/,-27,/
CCOC(=O)N1CCC(NC(=O)C2CCN(Cc3nc(-c4ccc(CC)cc4)oc3C)CC2)CC1,/,/,/,/,33,6%
CCc1ccc(NC(=S)NC2CC3CCC(C2)N3Cc2ccco2)cc1 (stereo not given),?,-7,1,0%,-35,?
COc1ccc(C)cc1NC(=O)c1nnn(CC(=O)Nc2c(C)cccc2C)c1N,/,/,/,/,-16,/
OCCN1CCN(CC(O)COc2ccc(-c3ccccc3)cc2)CC1 (stereo not given),-18%,74*,32*,/,67,?
Cn1c2ccccc2c2cc(C(=O)OCC(=O)N3CC(=O)Nc4ccccc43)sc21,4.1µM*,-4,-2,2%,3,-42%
Cc1csc(NC(=O)c2c(-c3c(F)cccc3Cl)noc2C)n1,12µM*,/,/,?,-39,?
